# Inconclusive results are not listed. Entries that show only a call come without a potency. Activity calls are given as the source filed them. Unless noted, calls come from the whole dose curve.
# Tests used:
# [1] = target: Acetylcholinesterase (Homo sapiens) (UniProt P22303); assay: Acetylcholinesterase (AChE) small molecule antagonists: enzyme-based qHTS assay (AID 1347397); settings: Potency: AChE enzyme activity inhibition; outcome: AChE enzyme activity inhibition; note: nearly all actives have a fitted effect of over 55% in size
# Outline: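 Tox21 library chemicals are tested in qHTS format against recombinant human AChE. The enzyme, dispensed at 50 mU/mL, sits with compound for 30 min at room temperature. A DTNB–acetylthiocholine cocktail follows, and colour is read after 10 min.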
# [2] = target: Acetylcholinesterase (Homo sapiens) (UniProt P22303); assay: Acetylcholinesterase (AChE) small molecule antagonists: enzyme-based qHTS assay with human liver microsomes (AID 1347399); settings: Potency: qHTS inhibition; outcome: qHTS inhibition; note: nearly all actives have a fitted effect of over 60% in size
# Outline: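 Recombinant human AChE (50 mU/mL in the enzyme mix) and human liver microsomes (0.25 mg/mL final) were preincubated with compound and NADPH (0.25 mg/mL final) for 30 min at 37 C. Acetylthiocholine/DTNB was then added; thiocholine was read colorimetrically after 10 min at room temperature.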
# [3] = target: Acetylcholinesterase (Homo sapiens) (UniProt P22303); assay: Acetylcholinesterase (AChE) small molecule antagonists: fluorescence cell-based qHTS assay (AID 1347398); settings: Potency: AChE activity; outcome: AChE activity; note: nearly all actives have a fitted effect of over 50% in size; note: potency is the fitted concentration of half-maximal effect
# Outline: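 Cellular AChE inhibition: SH-SY5Y cells treated with test chemical for 30 min at 37 C, then acetylthiocholine hydrolysis followed over 40 min at room temperature via thiocholine-reactive Thiolite Green fluorescence (490/520 nm).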
# [4] = qHTS assay for small molecule agonists of the p53 signaling pathway (AID 651631); note: nearly all actives have a fitted effect of over 15% in size
# Outline: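 Stably transfected HCT-116 cells (beta-lactamase behind p53 response elements) get compounds after a 5 h settling period; 16 h later at 37 °C, FRET substrate is loaded and fluorescence read after 2 h.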
# [5] = qHTS assay for small molecules that induce genotoxicity in human embryonic kidney cells expressing luciferase-tagged ATAD5 (AID 651632; active = well fitted curve in the direction sought with a large enough effect in the repeat runs; an effect the other way counts as inactive or inconclusive; note: nearly all actives have a fitted effect of over 15% in size)
# Outline: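 Quantitative HTS in HEK293T expressing luciferase-tagged ATAD5, whose levels rise upon DNA damage. Exposure ran 16 hr at 37C and 5% CO2, with luminescence read 30 min after Amplite addition at room temperature.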
# [6] = qHTS assay for small molecule agonists of the p53 signaling pathway - cell viability (AID 651633);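 note: p53RE-bla HCT reporter cells with a stable beta-lactamase p53 reporter; series mostly up to about 83 µM; nearly all actives have a fitted effect of over 30% in size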
# Outline: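 p53RE-bla cells, seeded at 4,000 per well and rested 5 h at 37 C/5% CO2, received compounds in DMSO for 16 h at 37 C. CellTiter-Glo was then added, and luminescence was read after 30 min at room temperature to gauge cytotoxicity.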
# [7] = qHTS assay for small molecules that induce genotoxicity in human embryonic kidney cells expressing luciferase-tagged ATAD5 - cell viability (AID 651634); note: nearly all actives have a fitted effect of over 25% in size
# Outline: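 After 15.5 hr incubation with compound at 37C, 5% CO2, HEK293T ATAD5-luciferase cells received CellTiter-Fluor reagent; fluorescence intensity was quantified following 30 min at 37C.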
# [8] = qHTS assay for small molecule disruptors of the mitochondrial membrane potential - cell viability (AID 720634);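 note: human HepG2 liver cancer cells; series mostly up to about 83 µM; nearly all actives have a fitted effect of over 20% in size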
# Outline: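 ATP-based luminescent viability readout (CellTiter-Glo, 30 min, room temperature) in HepG2 cells multiplexed with the m-MPI membrane potential dye; compound exposure lasted 1 hr at 37 C.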
# [9] = qHTS assay for small molecule disruptors of the mitochondrial membrane potential (AID 720635; active = well fitted curve in the direction sought with a large enough effect in the repeat runs; an effect the other way counts as inactive or inconclusive)
# Outline: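 HepG2 cells (2,000/well) attached overnight at 37C, then took compound for 1 hr at 37C, 5% CO2. Mito-MPS dye was added for 30 min; fluorescence was read at 490/535 nm (monomers) and 540/590 nm (aggregates).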
# [10] = qHTS assay to test for compound auto fluorescence at 535 nm (green) in HepG2 cells (AID 720675; active = well fitted curve in the direction sought with a large enough effect in the repeat runs; an effect the other way counts as inactive or inconclusive)
# [11] = qHTS assay to test for compound auto fluorescence at 460 nm (blue) in HEK293 cells (AID 720678; active = well fitted curve in the direction sought with a large enough effect in the repeat runs; an effect the other way counts as inactive or inconclusive)
# Outline: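 Intrinsic compound fluorescence is recorded in live HEK293 cultures after overnight incubation at 37C, 5% CO2, using excitation 405 nm and emission 460 nm. Values are referenced to triamterene.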
# [12] = qHTS assay to test for compound auto fluorescence at 590 nm (red) in HEK293 cells (AID 720679; active = well fitted curve in the direction sought with a large enough effect in the repeat runs; an effect the other way counts as inactive or inconclusive)
# Outline: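 Red autofluorescence, HEK293 cells: 2,000 cells/well; attach 4-5 hr 37C; add 23 nL cpd or DMSO; incubate o/n 37C 5% CO2; read Ex540/Em590; Rose Bengal sodium reference.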
# [13] = qHTS assay to test for compound auto fluorescence at 535 nm (green) in HEK293 cells (AID 720680; active = well fitted curve in the direction sought with a large enough effect in the repeat runs; an effect the other way counts as inactive or inconclusive)
# [14] = qHTS assay to test for compound auto fluorescence at 460 nm (blue) in HEK293 cell free culture (AID 720681; active = well fitted curve in the direction sought with a large enough effect in the repeat runs; an effect the other way counts as inactive or inconclusive)
# Outline: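 Test compounds were pinned into cell-free culture medium (DMEM with 10% FBS) and fluorescence was read directly at Ex/Em 405/460 nm. Signals were expressed as fluorescence equivalents of triamterene, with DMSO vehicle as control.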
# [15] = qHTS assay to test for compound auto fluorescence at 535 nm (green) in HEK293 cell free culture (AID 720682; active = well fitted curve in the direction sought with a large enough effect in the repeat runs; an effect the other way counts as inactive or inconclusive)
# Outline: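 Using fluorescein as calibrant, autofluorescence was quantified at 485/535 nm in cell-free DMEM containing 10% FBS after pintool addition of compound or vehicle.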
# [16] = qHTS assay to test for compound auto fluorescence at 590 nm (red) in HEK293 cell free culture (AID 720683; active = well fitted curve in the direction sought with a large enough effect in the repeat runs; an effect the other way counts as inactive or inconclusive)
# Outline: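 Tox21 10K library compounds were pinned into cell-free DMEM with 10% FBS and fluorescence was read at excitation 540 nm. Activity is expressed as Rose Bengal sodium equivalency.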
# [17] = qHTS assay to test for compound auto fluorescence at 590 nm (red) in HepG2 cell free culture (AID 720684; active = well fitted curve in the direction sought with a large enough effect in the repeat runs; an effect the other way counts as inactive or inconclusive)
# Outline: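 Readout: intrinsic compound fluorescence at 590 nm emission after 540 nm excitation, scaled to Rose Bengal sodium. Matrix was cell-free MEM with 10% FBS; DMSO vehicle wells served as control.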
# [18] = qHTS assay to test for compound auto fluorescence at 460 nm (blue) in HepG2 cell free culture (AID 720685; active = well fitted curve in the direction sought with a large enough effect in the repeat runs; an effect the other way counts as inactive or inconclusive)
# Outline: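 Cell-free plates of MEM plus 10% FBS received 23 nL compound or DMSO vehicle; blue-channel (405/460 nm) intensity scored against triamterene as reference fluorophore.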
# [19] = qHTS assay to test for compound auto fluorescence at 535 nm (green) in HepG2 cell free culture (AID 720686; active = well fitted curve in the direction sought with a large enough effect in the repeat runs; an effect the other way counts as inactive or inconclusive)
# [20] = qHTS assay to test for compound auto fluorescence at 460 nm (blue) in HepG2 cells (AID 720687; active = well fitted curve in the direction sought with a large enough effect in the repeat runs; an effect the other way counts as inactive or inconclusive)
# Outline: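 Cells (2,000/well in MEM with 10% FBS) attached overnight at 37 C, then were exposed to compound or DMSO for 1 hr at 37 C, 5% CO2. Fluorescence read at Ex/Em 405/460 nm, expressed as triamterene-equivalent signal.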
# [21] = target: Glucocorticoid receptor (Homo sapiens) (UniProt P04150); assay: qHTS assay to identify small molecule agonists of the glucocorticoid receptor (GR) signaling pathway (AID 720691; active = well fitted activation curve with a large enough effect in the signal ratio in the repeat runs, not every such curve was filed as active; the % refers to the signal ratio)
# Outline: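 Cells: GR-bla HeLa, endogenous GR with stably integrated GRE-beta-lactamase reporter. Treatment 18 h, 37 C, compounds delivered in DMSO. Detection via LiveBLAzer B/G FRET substrate, 2 h RT, fluorescence intensity.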
# [22] = target: Glucocorticoid receptor (Homo sapiens) (UniProt P04150); assay: qHTS assay to identify small molecule antagonists of the glucocorticoid receptor (GR) signaling pathway (AID 720692; active = well fitted inhibition curve with a large enough effect in the signal ratio in the repeat runs, not every such curve was filed as active; the % refers to the signal ratio)
# Outline: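 Quantitative HTS in antagonist format: HeLa cells expressing endogenous GR and a stably integrated GRE-bla reporter, stimulated with 5 nM dexamethasone (final) alongside test compounds for 18 h.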
# [23] = qHTS assay to identify small molecule antagonists of the glucocorticoid receptor (GR) signaling pathway - cell viability counter screen (AID 720693; active = well fitted curve in the direction sought with a large enough effect in the repeat runs; an effect the other way counts as inactive or inconclusive; note: nearly all actives have a fitted effect of over 55% in size)
# [24] = qHTS assay for identifying genotoxic compounds that show differential cytotoxicity against isogenic chicken DT40 cell lines with known DNA damage response pathways - Rad54/Ku70 mutant cell line (AID 743015; active = well fitted curve in the direction sought with a large enough effect in the repeat runs; an effect the other way counts as inactive or inconclusive; note: potency is the fitted concentration of half-maximal effect; nearly all actives have a fitted effect of over 60% in size)
# [25] = qHTS assay to identify small molecule antagonists of the androgen receptor (AR) signaling pathway - cell viability counter screen (AID 743033; active = well fitted curve in the direction sought with a large enough effect in the repeat runs; an effect the other way counts as inactive or inconclusive; note: nearly all actives have a fitted effect of over 45% in size)
# [26] = qHTS assay to identify small molecule antagonists of the thyroid receptor (TR) signaling pathway - cell viability counter screen (AID 743064; active = well fitted curve in the direction sought with a large enough effect in the repeat runs; an effect the other way counts as inactive or inconclusive; note: nearly all actives have a fitted effect of over 50% in size)
# Outline: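 Counter screen for cytotoxicity: compound plus T3 (1 nM final) on GH3.TRE-Luc cells, 23.5 h at 37 °C, then fluorescence viability readout with CellTiter-Fluor.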
# [27] = tested on: thyroid hormone receptor (rat, GH3 cells); assay: qHTS assay to identify small molecule agonists of the thyroid receptor (TR) signaling pathway (AID 743066)
# [28] = target: Estrogen receptor (Homo sapiens) (UniProt P03372); assay: qHTS assay to identify small molecule antagonists of the estrogen receptor alpha (ER-alpha) signaling pathway (AID 743069; active = well fitted curve in the direction sought with a large enough effect in the signal ratio in the repeat runs, not every such curve was filed as active; the % refers to the signal ratio)
# Outline: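 Screening used a UAS-driven beta-lactamase reporter integrated into HEK293 cells expressing ER-alpha, stimulated with 17beta-estradiol alongside test compounds over 18 hr at 37C; signal came from LiveBLAzer B/G FRET fluorescence.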
# [29] = qHTS assay to identify small molecule antagonists of the estrogen receptor alpha (ER-alpha) signaling pathway - cell viability counter screen (AID 743074); note: nearly all actives have a fitted effect of over 45% in size
# [30] = target: Estrogen receptor (Homo sapiens) (UniProt P03372); assay: qHTS assay to identify small molecule agonists of the estrogen receptor alpha (ER-alpha) signaling pathway (AID 743075)
# [31] = target: Estrogen receptor (Homo sapiens) (UniProt P03372); assay: qHTS assay to identify small molecule agonists of the estrogen receptor alpha (ER-alpha) signaling pathway using the BG1 cell line (AID 743079; active = well fitted curve in the direction sought with a large enough effect in the repeat runs; an effect the other way counts as inactive or inconclusive; note: nearly all actives have a fitted effect of over 20% in size)
# [32] = qHTS assay to identify small molecule antagonists of the estrogen receptor alpha (ER-alpha) signaling pathway using the BG1 cell line (AID 743080);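 note: BG1 cells stimulated with 17beta-estradiol alongside compound; series mostly up to about 70 µM; nearly all actives have a fitted effect of over 25% in size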
# Outline: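 Readout is ONE-Glo luminescence, taken 30 min at room temperature after reagent addition, preceded by a CellTiter-Fluor viability read; BG1-Luc-4E2 cells had received compound and 17beta-estradiol for 21.5 h at 37 C.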
# Aromatase (Homo sapiens) = Aromatase (Homo sapiens) (UniProt P11511); assay: qHTS assay to identify aromatase inhibitors (AID 743083; active = well fitted curve in the direction sought with a large enough effect in the repeat runs; an effect the other way counts as inactive or inconclusive; note: series mostly up to about 70 µM; nearly all actives have a fitted effect of over 55% in size)
# [33] = qHTS assay to identify aromatase inhibitors - cell viability counter screen (AID 743084; active = well fitted curve in the direction sought with a large enough effect in the repeat runs; an effect the other way counts as inactive or inconclusive;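 note: cells stimulated with testosterone during compound exposure; nearly all actives have a fitted effect of over 55% in size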)
# [34] = target: Aryl hydrocarbon receptor (Homo sapiens) (UniProt P35869); assay: qHTS assay to identify small molecule that activate the aryl hydrocarbon receptor (AhR) signaling pathway (AID 743085; active = well fitted curve in the direction sought with a large enough effect in the repeat runs; an effect the other way counts as inactive or inconclusive;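 note: HG2L7.5c1 human HepG2 liver cells with stably integrated DRE-driven firefly reporter; series mostly up to about 70 µM; nearly all actives have a fitted effect of over 15% in size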)
# Outline: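 Measured in HG2L7.5c1 cells: CellTiter-Fluor signal (30 min incubation, 37C) for viability, then luciferase luminescence (30 min, room temperature). Compound contact time was 24 h at 37C, following a 5 h pre-incubation.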
# [35] = target: Peroxisome proliferator-activated receptor gamma (Homo sapiens) (UniProt P37231); assay: qHTS assay to identify small molecule agonists of the peroxisome proliferator-activated receptor gamma (PPARg) signaling pathway (AID 743094; active = well fitted activation curve with a large enough effect in the signal ratio in the repeat runs, not every such curve was filed as active; the % refers to the signal ratio)
# Outline: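 Reporter activation was scored by fluorescence of cleaved LiveBLAzer B/G substrate (1 h, room temperature) in PPARg-bla HEK293H cells previously treated 17 h at 37C with DMSO-dissolved compounds.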
# Chain of Estrogen receptor (Homo sapiens) (P03372 whole entry, looked up): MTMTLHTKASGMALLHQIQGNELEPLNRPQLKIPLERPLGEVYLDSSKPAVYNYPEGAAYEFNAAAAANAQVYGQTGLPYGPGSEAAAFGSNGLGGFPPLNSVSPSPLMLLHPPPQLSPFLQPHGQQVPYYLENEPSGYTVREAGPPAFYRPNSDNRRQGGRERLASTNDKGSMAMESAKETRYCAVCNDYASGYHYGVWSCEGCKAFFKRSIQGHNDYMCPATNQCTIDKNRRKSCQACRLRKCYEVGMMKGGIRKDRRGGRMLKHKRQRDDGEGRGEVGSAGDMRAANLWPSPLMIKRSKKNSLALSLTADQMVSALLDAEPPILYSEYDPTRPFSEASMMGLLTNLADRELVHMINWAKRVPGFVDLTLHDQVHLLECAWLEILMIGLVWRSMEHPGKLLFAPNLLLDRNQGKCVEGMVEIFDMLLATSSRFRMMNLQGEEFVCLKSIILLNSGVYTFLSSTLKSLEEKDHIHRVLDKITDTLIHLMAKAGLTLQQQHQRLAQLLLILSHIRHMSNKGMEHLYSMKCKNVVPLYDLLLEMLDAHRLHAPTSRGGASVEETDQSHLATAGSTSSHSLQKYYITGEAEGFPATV
# Chain of Aryl hydrocarbon receptor (Homo sapiens) (P35869 whole entry, looked up): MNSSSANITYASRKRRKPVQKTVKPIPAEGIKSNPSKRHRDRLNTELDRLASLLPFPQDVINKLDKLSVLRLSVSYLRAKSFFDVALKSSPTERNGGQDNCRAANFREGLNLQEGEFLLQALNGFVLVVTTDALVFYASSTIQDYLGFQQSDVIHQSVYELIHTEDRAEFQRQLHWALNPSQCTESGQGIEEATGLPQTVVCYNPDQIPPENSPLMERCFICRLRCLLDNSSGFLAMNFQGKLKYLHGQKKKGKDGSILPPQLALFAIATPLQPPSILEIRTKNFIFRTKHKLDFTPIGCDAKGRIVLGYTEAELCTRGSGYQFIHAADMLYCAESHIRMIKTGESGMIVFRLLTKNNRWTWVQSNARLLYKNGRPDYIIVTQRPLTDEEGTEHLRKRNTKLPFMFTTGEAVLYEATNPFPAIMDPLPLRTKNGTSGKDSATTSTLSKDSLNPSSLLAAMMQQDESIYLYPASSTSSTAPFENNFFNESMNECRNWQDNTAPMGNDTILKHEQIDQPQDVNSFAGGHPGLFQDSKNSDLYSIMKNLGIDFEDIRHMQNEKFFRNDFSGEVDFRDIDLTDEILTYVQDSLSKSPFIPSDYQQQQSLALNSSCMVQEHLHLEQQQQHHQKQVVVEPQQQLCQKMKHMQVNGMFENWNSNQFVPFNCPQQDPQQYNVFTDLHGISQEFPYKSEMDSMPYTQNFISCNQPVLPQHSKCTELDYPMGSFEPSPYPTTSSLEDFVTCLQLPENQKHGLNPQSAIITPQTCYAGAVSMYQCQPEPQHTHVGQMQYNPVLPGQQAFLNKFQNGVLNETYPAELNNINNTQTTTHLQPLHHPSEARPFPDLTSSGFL
# Chain of Acetylcholinesterase (Homo sapiens) (P22303 whole entry, looked up): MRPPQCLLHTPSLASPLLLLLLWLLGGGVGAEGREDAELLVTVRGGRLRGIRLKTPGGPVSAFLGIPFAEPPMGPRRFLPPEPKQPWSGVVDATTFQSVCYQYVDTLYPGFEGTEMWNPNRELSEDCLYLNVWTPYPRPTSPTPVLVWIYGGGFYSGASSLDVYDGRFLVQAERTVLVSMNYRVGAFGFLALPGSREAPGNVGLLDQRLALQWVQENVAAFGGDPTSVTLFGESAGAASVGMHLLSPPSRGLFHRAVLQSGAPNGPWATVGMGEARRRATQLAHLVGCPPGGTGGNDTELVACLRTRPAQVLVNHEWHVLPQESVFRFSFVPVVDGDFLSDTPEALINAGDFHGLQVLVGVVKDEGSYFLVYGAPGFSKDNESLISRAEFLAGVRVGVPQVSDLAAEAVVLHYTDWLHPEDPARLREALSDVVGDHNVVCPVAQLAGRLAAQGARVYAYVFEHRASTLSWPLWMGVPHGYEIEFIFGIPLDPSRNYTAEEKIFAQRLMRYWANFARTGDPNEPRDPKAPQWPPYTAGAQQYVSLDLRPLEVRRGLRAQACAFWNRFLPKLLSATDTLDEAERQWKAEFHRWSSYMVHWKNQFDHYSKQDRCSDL
# Chain of Glucocorticoid receptor (Homo sapiens) (P04150 whole entry, looked up): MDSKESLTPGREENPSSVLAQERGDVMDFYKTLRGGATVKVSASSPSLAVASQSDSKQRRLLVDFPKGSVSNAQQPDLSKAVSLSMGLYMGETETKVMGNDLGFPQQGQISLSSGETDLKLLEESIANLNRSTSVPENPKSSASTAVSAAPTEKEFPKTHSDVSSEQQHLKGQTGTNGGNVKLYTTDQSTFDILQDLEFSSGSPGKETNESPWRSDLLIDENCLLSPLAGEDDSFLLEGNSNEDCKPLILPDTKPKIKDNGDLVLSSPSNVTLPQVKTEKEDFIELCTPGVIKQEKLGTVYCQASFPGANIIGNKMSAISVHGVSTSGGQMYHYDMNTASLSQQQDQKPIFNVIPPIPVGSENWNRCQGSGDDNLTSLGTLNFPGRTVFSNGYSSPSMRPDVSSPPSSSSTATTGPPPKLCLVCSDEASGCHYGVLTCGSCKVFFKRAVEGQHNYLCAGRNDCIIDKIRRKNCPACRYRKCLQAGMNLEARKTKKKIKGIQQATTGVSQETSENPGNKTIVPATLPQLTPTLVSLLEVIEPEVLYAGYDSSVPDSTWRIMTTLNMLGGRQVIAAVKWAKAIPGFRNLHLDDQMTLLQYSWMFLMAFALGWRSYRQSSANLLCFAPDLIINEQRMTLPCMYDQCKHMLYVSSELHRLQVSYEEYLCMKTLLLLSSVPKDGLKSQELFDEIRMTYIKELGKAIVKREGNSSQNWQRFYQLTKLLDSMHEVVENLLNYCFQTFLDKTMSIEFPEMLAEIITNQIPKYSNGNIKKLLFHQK
# Chain of Aromatase (Homo sapiens) (P11511 whole entry, looked up): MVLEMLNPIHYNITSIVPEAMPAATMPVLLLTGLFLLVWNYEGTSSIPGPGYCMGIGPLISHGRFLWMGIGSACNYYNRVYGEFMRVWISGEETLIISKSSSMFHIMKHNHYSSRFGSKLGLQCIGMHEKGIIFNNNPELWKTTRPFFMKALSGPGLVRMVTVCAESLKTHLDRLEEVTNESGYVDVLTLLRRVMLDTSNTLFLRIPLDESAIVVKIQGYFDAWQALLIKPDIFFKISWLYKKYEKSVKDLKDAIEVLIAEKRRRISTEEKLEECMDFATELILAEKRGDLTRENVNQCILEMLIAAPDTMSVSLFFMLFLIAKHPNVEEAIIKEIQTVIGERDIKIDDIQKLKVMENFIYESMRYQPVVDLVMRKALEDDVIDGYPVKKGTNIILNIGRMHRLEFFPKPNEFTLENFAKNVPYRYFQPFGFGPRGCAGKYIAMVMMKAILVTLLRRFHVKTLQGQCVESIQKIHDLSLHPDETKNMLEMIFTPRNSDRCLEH
# Chain of Peroxisome proliferator-activated receptor gamma (Homo sapiens) (P37231 whole entry, looked up): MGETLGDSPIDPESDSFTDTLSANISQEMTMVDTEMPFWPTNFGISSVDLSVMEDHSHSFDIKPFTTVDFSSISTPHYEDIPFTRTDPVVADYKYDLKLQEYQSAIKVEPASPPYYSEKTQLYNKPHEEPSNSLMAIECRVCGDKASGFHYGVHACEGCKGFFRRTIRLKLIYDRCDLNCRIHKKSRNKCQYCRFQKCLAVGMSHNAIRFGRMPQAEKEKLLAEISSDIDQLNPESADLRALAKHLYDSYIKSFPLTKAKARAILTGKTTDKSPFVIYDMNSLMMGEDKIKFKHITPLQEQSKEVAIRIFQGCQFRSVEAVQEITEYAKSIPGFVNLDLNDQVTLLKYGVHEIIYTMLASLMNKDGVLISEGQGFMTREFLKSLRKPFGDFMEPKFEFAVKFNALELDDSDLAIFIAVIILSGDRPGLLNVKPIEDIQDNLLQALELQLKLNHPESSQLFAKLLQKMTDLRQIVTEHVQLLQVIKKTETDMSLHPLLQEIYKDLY
smiles,measurement,setting,value
CN1C(=O)N(c2ccccc2Br)Cc2cnc(Nc3ccc4c(c3)OCC(CO)O4)nc21 (stereo unspecified),Potency,[1],inactive
same,Potency,[2],inactive
CCCCCCC[N+](CC)(CC)CCCCc1ccc(Cl)cc1,Potency,[1],inactive
same,Potency,[2],inactive
O=C1CC2(CCCC2)CC(=O)N1CCCCN1CCN(c2ncccn2)CC1,Potency,[1],inactive
same,Potency,[2],inactive
CC(C)CCCC(C)NCCC(C)C (stereo unspecified),Potency,[3],inactive
same,Potency,[2],inactive
COc1ccc2cc1Oc1ccc(cc1)C[C@H]1c3c(cc4c(c3Oc3cc5c(cc3OC)CCN(C)[C@@H]5C2)OCO4)CCN1C,Potency,[1],inactive
same,Potency,[2],inactive
CC(C)=CCC1=C(O)c2ccccc2C(=O)C1=O,Potency,[1],inactive
same,Potency,[2],inactive
[Cu+],Potency,[3],inactive
NS(=O)(=O)c1cc2c(cc1C(F)(F)F)NCNS2(=O)=O,Potency,[1],inactive
same,Potency,[2],inactive
O=C(/C=C/c1ccccc1)NCCO,Potency,[1],inactive
same,Potency,[2],inactive
Nc1cc(C(Cl)=C(Cl)Cl)c(S(N)(=O)=O)cc1S(N)(=O)=O,Potency,[1],inactive
same,Potency,[2],inactive
O=C(CCCN1CCN(c2ccccn2)CC1)c1ccc(F)cc1,Potency,[1],inactive
same,Potency,[2],inactive
c1ccc(-c2ccc(C(c3ccccc3)n3ccnc3)cc2)cc1 (stereo unspecified),Potency,[3],inactive
same,Potency,[2],inactive
CC(Cc1ccc(O)c(O)c1)C(C)Cc1ccc(O)c(O)c1 (stereo unspecified),Potency,[2],inactive
CCC(=O)O[C@H]1[C@@H](N2CCCCC2)C[C@H]2[C@@H]3CC[C@H]4C[C@H](OC(C)=O)[C@@H](N5CCCCC5)C[C@]4(C)[C@H]3CC[C@@]21C,Potency,[4],inactive
same,outcome,[5],inactive
same,Potency,[6],inactive
same,Potency,[7],inactive
same,outcome,[8],inactive
same,Potency,[9],inactive
same,outcome,[10],inactive
same,outcome,[11],inactive
same,outcome,[12],inactive
same,outcome,[13],inactive
same,outcome,[14],inactive
same,outcome,[15],inactive
same,outcome,[16],inactive
same,outcome,[17],inactive
same,outcome,[18],inactive
same,outcome,[19],inactive
same,outcome,[20],inactive
same,outcome,[21],inactive
same,Potency,[22],inactive
same,Potency,[23],inactive
same,Potency,[24],3.76 µM (active)
same,Potency,[25],inactive
same,Potency,[26],inactive
same,outcome,[27],inactive
same,outcome,[28],inactive
same,Potency,[29],inactive
same,Potency,[30],inactive
same,Potency,[31],inactive
same,outcome,[32],inactive
same,Potency,Aromatase (Homo sapiens),inactive
same,outcome,[33],inactive
same,outcome,[34],inactive
same,outcome,[35],inactive
C[C@@H]1O[C@@H]1P(=O)(O)O,outcome,[34],inactive
CCCCCCCCOC(=O)c1cc(O)c(O)c(O)c1,Potency,[3],inactive
same,Potency,[2],inactive
O=[N+]([O-])O[C@@H]1CO[C@H]2[C@@H]1OC[C@@H]2O,Potency,Aromatase (Homo sapiens),inactive
same,outcome,[34],inactive
Nc1cc(Cl)c(O)c(Cl)c1,Potency,[3],inactive
same,Potency,[2],inactive
CCOc1ccc(Cc2nccc3cc(OCC)c(OCC)cc23)cc1OCC,Potency,[3],15.5 µM (active)
same,Potency,[2],inactive
